This note sets out measurements from the supplement of paper PMC9477273.

This assay has as its system DRIVER-selected RNA biosensor (aptazyme) pool. In words: maximum fold change of ribozyme cleavage across biosensor pool versus no-compound control; higher = stronger biosensor response (ligand inhibits cleavage). The note with it: 10 µM. In outline: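 Fold change of cleavage, the ratio of cleaved:uncleaved read fractions versus a no-compound condition corrected with reference sequences, is given as the maximum over all biosensors. It was measured by CleaveSeq on a pool of 1,730 array-resynthesized ribozyme biosensors transcribed by T7 with 9 mM rNTPs for 15–30 min at 37°C in the presence of one compound at 10 µM final, added from a 10x DMSO stock. After reverse transcription at 50°C, cleaved and uncleaved products were PCR-barcoded and counted by Illumina sequencing.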
In turn, `Cc1ccc(CNCc2c(C(=O)O)c(C)n(Cc3ccccc3C)c2C)o1` showed a maximum fold change of 3.25. Consider `COC(=O)/C(C#N)=C/c1c(Oc2ccccc2Cl)nc2ccccn2c1=O`, for which the maximum fold change came out at 3.58. The molecule `CC1=[N+](CCCS(=O)(=O)O)SC2C=CC(Cl)=CC12` (centres undefined) returned a maximum fold change of 1.77. Consider `CC(NC(=O)/C=C/c1ccccc1Cl)c1ccccc1` (centres undefined), for which the maximum fold change was determined as 2.1. In turn, `N#C/C(=Cc1c(Oc2ccc(c(c2)C)Cl)nc2n(c1=O)cccc2)/C(=O)N1CCCCC1` showed a maximum fold change of 2.6. As to `CCN1CCN(C(=O)c2cc(C)nn2-c2ccccc2)CC1`, the maximum fold change was found to be 2.67. For `CCOC(=O)c1cnc(SC)nc1NC(=O)CSCc1csc2c1CCCC2`, the maximum fold change amounted to 3.61. Molecule `Cc1ccc(C(=O)N(Cc2ccccc2F)C2CCS(=O)(=O)C2)cc1` (centres undefined) returned a maximum fold change of 2.6. The same measure for `COc1ccc(S(=O)(=O)N2CCCN(CC(=O)C(C)(C)C)CC2)cc1`: 2.33; for `O=C(NCC(=O)N1CCOCC1)c1ccccc1`: 1.78; for `O=C(NCc1ccco1)c1ccccc1Br`: 2.5. Regarding `COc1ccc(/C=C/C(=O)Nc2nc3ccc(S(C)(=O)=O)cc3s2)cc1Br`, the maximum fold change was 3.76. The molecule `Cc1ccc(-c2noc(CCC(=O)NCCN3CCOCC3)n2)cc1` came in with a maximum fold change of 3.61.

Molecule `Cc1ccn2c(=O)c(C(=O)Nc3cccnc3)cnc2c1` came in with a maximum fold change of 10.8. `COc1ccc(OC)c(C2C3=C(CC(C)(C)CC3=O)OC3=C2C(=O)CC(C)(C)C3)c1`: the maximum fold change stood at 2.36. Consider `CCOC(=O)C1=C(C)Nc2nc(-c3cccs3)nn2C1c1ccc(C#N)cc1` (centres undefined), for which the maximum fold change came to 1.85. Molecule `CCN(Cc1ccccc1)Cc1csc(C)c1C` had a maximum fold change of 3.07. With `CCOC(=O)N1CCC(NC(=O)c2ccc(CS(=O)c3cccc(C)c3)o2)CC1` (centres undefined) the figure was 2.53. With `O=C(NCc1cccc(Cl)c1)c1cnc2ccccn2c1=O` the figure was 7.03.
